test system: hN + hpA co-culture (H1 iNGN2 human neurons + human primary astrocytes); assay: presynaptic density (SYNAPSIN1 puncta per MAP2 neurite area), Z-score vs DMSO controls; higher = more presynaptic puncta (synapse-promoting); conditions: 3 µM; 72 h
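Further: immunostained co-cultures imaged by high-content microscopy, Z-score per plate against mean and SD of 0.1% DMSO wells, compounds added on differentiation day 18, analysed day 21.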

SMILES	presynaptic density (Z-score)
CC(NC(=O)c1ccccc1N=Cc1c(O)ccc2ccccc12)c1ccccc1 (stereo not drawn)	0.165
NC(=O)N1c2ccccc2CC(=O)c2ccccc21	0.372
O=C(c1ccc(Nc2nccc(-c3cc4ccccc4s3)n2)cc1)N1CCC(N2CCCC2)CC1	0.27
CCCCc1nc(Cl)c(CO)n1Cc1ccc(-c2ccccc2-c2nnn[nH]2)cc1 [Losartan Potassium (DuP 753)]	0.806
CCOC(=O)NCCCC(=O)NCCc1ccccc1	-0.656
O=c1cc(-c2cccc3c2Sc2ccccc2S3)oc(N2CCOCC2)c1	-0.963
CCOC(=O)N1CCC(=C2c3ccc(Cl)cc3CCc3cccnc32)CC1 [Loratadine]	1.78
CC(C)n1c(/C=C/C(O)CC(O)CC(=O)O)c(-c2ccc(F)cc2)c2ccccc21 (stereo not drawn) [Fluvastatin Sodium]	1.53
Cc1nnc(C(C)C)n1C1C[C@H]2CC[C@@H](C1)N2CC[C@H](NC(=O)C1CCC(F)(F)CC1)c1ccccc1 (stereo in doubt) [Maraviroc]	-1.28
O=C1[C@H](Cc2ccc(O)cc2)N2C(=O)CCN(C(=O)NCc3ccccc3)[C@H]2CN1Cc1cccc2ccccc12	-0.969
CCCC(C)NC(=O)c1ccc(Cl)c(Cl)c1 (stereo not drawn)	-0.211
C#Cc1cccc(Nc2ncnc3cc(OCCOC)c(OCCO)cc23)c1	-0.577
Cc1c(C(=O)Nc2ccc(N3C[C@@H](C)O[C@@H](C)C3)nc2)cccc1-c1ccc(OC(F)(F)F)cc1 [LDE225 (NVP-LDE225,Erismodegib)]	0.612
CC(C)c1onc(-c2c(Cl)cccc2Cl)c1COc1ccc(/C=C/c2cccc(C(=O)O)c2)c(Cl)c1	-0.576
COc1ccccc1S(=O)(=O)Nc1ccc2c(c1)CN(C)C(=O)N2	0.796
CC(C)(C)c1cnc(CSc2cnc(NC(=O)C3CCNCC3)s2)o1	-3.77
CCCC(=O)Nc1cccc(NC(=O)c2ccccc2Br)c1	-0.374
C[C@@H]1C(=O)O[C@H]2C[C@@]34[C@H]5C[C@@H](C(C)(C)C)[C@]36[C@@H](OC(=O)[C@@H]6O)O[C@@]4(C(=O)O5)[C@]21O	-0.498
CN1CCC(CNc2ccc3ncc(-c4cccc(OC(F)(F)F)c4)n3n2)CC1	-2.44

SMILES	presynaptic density (Z-score)
CN(C)CCOc1ccc(/C(=C(/CCCl)c2ccccc2)c2ccccc2)cc1	-0.866
O=C(O)/C=C/c1ccc(Cn2ccnc2)cc1 [Ozagrel]	-0.554
CN1C(=O)C(Cc2c[nH]c3ccccc23)NC1=S (stereo not drawn) [5-(1H-Indol-3-ylmethyl)-3-methyl-2-thioxo-4-imidazolidinone]	-0.458
CC(C)(C)Cn1c(N)nc2ccc(-c3[nH]c(C(C)(C)C)nc3-c3ccc(F)cc3)nc21	0.191
CCN(CC)CCCC(C)Nc1nc(C)cc(Nc2ccc3nc(C)cc(N)c3c2)n1 (stereo not drawn)	-0.607
COc1ccccc1OCCNCC(O)COc1cccc2[nH]c3ccccc3c12 (stereo not drawn)	-1.2
OCCn1cc(-c2cnc3nnn(Cc4ccc5ncccc5c4)c3n2)cn1	-0.173
COc1ccc(C(=O)Nc2sc3c(c2C(N)=O)CCCC3)cc1OC	0.457
CC(C)NCC(O)COc1ccc(COCCOC(C)C)cc1 (racemic)	-0.749
CCN(c1cc(-c2ccc(CN3CCOCC3)cc2)cc(C(=O)NCc2c(C)cc(C)[nH]c2=O)c1C)C1CCOCC1	-0.342
S=C=Nc1cccc(NC(=S)NCCCCNC(=S)Nc2cccc(N=C=S)c2)c1	0.95
CCN(Cc1ccncc1)C(=O)C(CO)c1ccccc1 (stereo not drawn) [Tropicamide]	-0.597
Cn1c(N2CCCCS2(=O)=O)nc(C(=O)NCc2ccc(F)cc2)c(O)c1=O	-1.68
CN(c1ncccc1CNc1nc(Nc2ccc3c(c2)CC(=O)N3)ncc1C(F)(F)F)S(C)(=O)=O	-0.85
O=C(/C=C/c1cccc(S(=O)(=O)Nc2ccccc2)c1)NO [Belinostat(PXD101)]	2.26
COc1cc2c(cc1OC)[C@@H]1Cc3ccc(OC)c(OC)c3CN1CC2 [Rotundine]	-0.985
CN(C)Cc1ccc(-c2nc3cccc4c3n2CCNC4=O)cc1	-0.178
Cc1ccc(NC(=O)C2(c3ccc4c(c3)OC(F)(F)O4)CC2)nc1-c1cccc(C(=O)O)c1 [VX-809 (Lumacaftor)]	-0.6
Cc1cccc(CC(=O)N2CCc3c2ccc(-c2cn(C)c4ncnc(N)c24)c3F)n1	-0.752
